# Laboratory results published in the supplement of paper PMC12494721.
# Structures can show the parent of a compound that is named as a salt.
# Test system: Klebsiella aerogenes DSM 30053
# Experiment: growth (OD595) fold change vs plate DMSO controls (fold change (ratio)); higher = more growth
# Conditions: incubation time: 27 h, anaerobic, 37 °C
# Summary of the method: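 Growth is calculated as fold change against the median of the DMSO control wells on each plate. Readings at 595 nm from anaerobic mGAM cultures (96-well, 27 h, 37 °C) were blank-subtracted, background-corrected with 20 µM compound solutions in water, and converted to OD by a calibration factor of 5. Fold changes above 1.5 were recorded as NA, and results are means of 2 biological replicates.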
row,SMILES,growth
1,CCCCCCCCCCCCCCCCCCCCCC(=O)Nc1ccn([C@@H]2O[C@H](CO)[C@@H](O)[C@@H]2O)c(=O)n1 [Enocitabine] (20 µM),0.98
2,COCC1=C(C(=O)OC(C)OC(=O)OC(C)C)N2C(=O)[C@@H](NC(=O)/C(=N\OC)c3csc(N)n3)[C@H]2SC1 (stereo not given in full) [Cefpodoxime proxetil] (20 µM),1.04
3,COc1cccc2c1C(=O)c1c(O)c3c(c(O)c1C2=O)C[C@@](O)(C(=O)CO)C[C@@H]3O[C@H]1C[C@H](N)[C@@H](O)[C@H](C)O1 [Epirubicin hydrochloride] (20 µM),0
4,CN1CCCN(C(c2ccccc2)c2ccc(Cl)cc2)CC1 (stereo not given) [Homochlorcyclizine dihydrochloride] (20 µM),1
5,COc1ccc(/C=C/C(=O)Nc2ccccc2C(=O)O)cc1OC [Tranilast] (20 µM),1.19
6,CC(C)Nc1ncccn1 [Isaxonine] (20 µM),1.07
7,CC(=O)N[C@@H](CS)C(=O)O [Acetylcysteine] (20 µM),0.967
8,C=C1C[C@@]23CC[C@H]4[C@@](C)(CCC[C@@]4(C)C(=O)O[C@@H]4O[C@H](CO)[C@@H](O)[C@H](O)[C@H]4O)[C@@H]2CC[C@]1(O[C@@H]1O[C@H](CO)[C@@H](O)[C@H](O)[C@H]1O[C@@H]1O[C@H](CO)[C@@H](O)[C@H](O)[C@H]1O)C3 [Stevioside] (50 µM),0.995
9,Nc1ccc(S(=O)(=O)Nc2nccs2)cc1 [Sulfathiazole] (20 µM),1.03
10,CC(=O)OCC(=O)[C@@]1(O)CC[C@H]2[C@@H]3CCC4=CC(=O)C=C[C@]4(C)[C@@]3(F)[C@@H](O)C[C@@]21C [Isoflupredone acetate] (20 µM),0.983
